Hit rate of the full screen: of about 5,500 compounds, about 2,000 (36%) were called active. Roughly 18% stayed inconclusive and do not appear here. Cut-off read from the data, not from the text of the source: active = normalized growth mostly below about 0.91 (no sharp cut-off); inconclusive = no clear call, values can overlap the other calls; inactive = mostly above about 0.92. This is one part of the list.
Test: chemical genetic growth profiling, strain panel (AID 1159580);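 note: tested at 20 µM; growth read once vehicle control cultures reached saturation at 30 °C; 1 = growth at the plate median or of vehicle wells; lower values mean less growth of the strain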
Details: S. cerevisiae deletion strains, growth OD

Measured: normalized growth

CC(=O)Oc1cc2c(c(C)c1OC(C)=O)CC1OC13C2(C)CCC1(C)C2CC(C)(C(=O)O)CCC2(C)CCC13C (configuration not stated)
inactive: locus YAL021C, strain ccr4, hits give low values 0.988 | locus YAL026C, strain drs2, hits give low values 1.04 | locus YAL030W, strain snc1, hits give low values 1.01 | locus YBL061C, strain skt5, hits give low values 1.04 | locus YBR009C, strain hhf1, hits give low values 1 | locus YBR021W, strain FUR4, hits give low values 0.99 | locus YBR023C, strain chs3, hits give low values 1.01 | locus YBR171W, strain sec66, hits give low values 1.02 | locus YBR229C, strain ROT2, hits give low values 1.01 | locus YBR231C, strain swc5, hits give low values 1.04 | locus YBR279W, strain paf1, hits give low values 1.02 | locus YCL011C, strain gbp2, hits give low values 1.01 | locus YCL016C, strain dcc1, hits give low values 1 | locus YCL029C, strain bik1, hits give low values 1.03 | locus YCL069W, strain vba3, hits give low values 1.03 | locus YCR088W, strain abp1, hits give low values 1.01 | locus YDL005C, strain med2, hits give low values 1.02 | locus YDL035C, strain GPR1, hits give low values 0.993 | locus YDL040C, strain nat1, hits give low values 1.02 | locus YDL074C, strain BRE1, hits give low values 1.02 | locus YDL101C, strain DUN1, hits give low values 1.01 | locus YDL185W, strain tfp1, hits give low values 1.04 | locus YDL192W, strain arf1, hits give low values 1.02 | locus YDR001C, strain nth1, hits give low values 1.01 | locus YDR069C, strain doa4, hits give low values 1.01 | locus YDR101C, strain arx1, hits give low values 1.03 | locus YDR137W, strain rgp1, hits give low values 1.02 | locus YDR159W, strain sac3, hits give low values 1.05 | locus YDR162C, strain NBP2, hits give low values 1 | locus YDR195W, strain ref2 1.02 | locus YDR297W, strain sur2, hits give low values 1.02 | locus YDR318W, strain mcm21, hits give low values 1.02 | locus YDR334W, strain swr1, hits give low values 1.01 | locus YDR335W, strain msn5, hits give low values 1.02 | locus YDR388W, hits give low values 1.02 | locus YDR392W, strain spt3, hits give low values 0.919 | locus YDR502C, strain sam2, hits give low values 1.01 | locus YEL003W, strain gim4, hits give low values 1.01 | locus YEL037C, strain rad23, hits give low values 1.01 | locus YEL061C, strain CIN8 (second series), hits give low values 1.02 | locus YEL061C, strain CIN8, hits give low values 1.01 | locus YER015W, strain faa2, hits give low values 1.02 | locus YER016W, strain bim1, hits give low values 1.02 | locus YER110C, hits give low values 1.03 | locus YER111C, strain swi4, hits give low values 1 | locus YER155C, strain BEM2 (second series), hits give low values 1.01 | locus YER155C, strain BEM2, hits give low values 0.99 | locus YER167W, strain BCK2, hits give low values 1.01 | locus YFR010W, strain ubp6, hits give low values 1.03 | locus YGL078C, strain dbp3, hits give low values 0.99 | locus YGL086W, strain mad1, hits give low values 1.02 | locus YGL167C, strain pmr1, hits give low values 1 | locus YGL173C, strain kem1, hits give low values 1.02 | locus YGL227W, strain vid30, hits give low values 1.02 | locus YGL240W, strain doc1, hits give low values 1.02 | locus YGL248W, strain PDE1, hits give low values 0.999 | locus YGL253W, strain hxk2, hits give low values 1.03 | locus YGR135W, strain pre9, hits give low values 1.03 | locus YGR252W, strain gcn5, hits give low values 0.989 | locus YHR013C, strain ard1, hits give low values 1.01 | locus YHR027C, strain rpn1, hits give low values 1.01 | locus YHR030C, strain SLT2, hits give low values 1.02 | locus YHR079C, strain IRE1 (second series), hits give low values 1.04 | locus YHR094C, strain hxt1, hits give low values 1.04 | locus YHR129C, strain ARP1, hits give low values 1.01 | locus YHR142W, strain chs7, hits give low values 1.01 | locus YHR200W, strain rpn10, hits give low values 1.04 | locus YIL066C, strain RNR3, hits give low values 0.998 | locus YIL073C, strain SPO22, hits give low values 1.02 | locus YIL125W, strain kgd1, hits give low values 1.01 | locus YIR030C, strain dcg1, hits give low values 1.04 | locus YJL092W, strain hpr5, hits give low values 1.02 | locus YJL095W, strain BCK1 (second series), hits give low values 1.03 | locus YJL095W, strain BCK1, hits give low values 0.998 | locus YJL115W, strain asf1, hits give low values 1.01 | locus YJL129C, strain trk1, hits give low values 1.02 | locus YJL134W, strain LCB3, hits give low values 1.01 | locus YJL154C, strain vps35, hits give low values 1.01 | locus YJL164C, strain tpk1, hits give low values 0.989 | locus YJL166W, strain qcr8, hits give low values 1.01 | locus YJL168C, strain set2, hits give low values 1.03 | locus YJL187C, strain SWE1 (second series), hits give low values 0.992 | locus YJR043C, strain POL32, hits give low values 1 | locus YKL009W, strain mrt4, hits give low values 0.927 | locus YKL068W, hits give low values 1.03 | locus YKL085W, strain MDH1 (second series), hits give low values 1 | locus YKL085W, strain MDH1, hits give low values 1 | locus YKL160W, strain elf1, hits give low values 1 | locus YKL190W, strain CNB1, hits give low values 1 | locus YKR001C, strain vps1, hits give low values 0.993 | locus YKR026C, strain gcn3, hits give low values 1.02 | locus YKR091W, strain srl3, hits give low values 1.01 | locus YLL001W, strain dnm1, hits give low values 1.03 | locus YLL026W, hits give low values 1.01 | locus YLL041C, strain sdh2, hits give low values 1.01 | locus YLR027C, strain aat2, hits give low values 1.01 | locus YLR039C, strain RIC1, hits give low values 0.893 | locus YLR058C, strain SHM2, hits give low values 1 | locus YLR102C, strain apc9, hits give low values 1.03 | locus YLR221C, strain rsa3, hits give low values 1.03 | locus YLR258W, strain gsy2, hits give low values 1.02 | locus YLR262C, strain YPT6 (second series), hits give low values 1.02 | locus YLR262C, strain YPT6, hits give low values 0.853 | locus YLR268W, strain sec22, hits give low values 1.04 | locus YLR320W, strain mms22, hits give low values 1.03 | locus YLR330W, strain CHS5, hits give low values 1.01 | locus YLR342W, strain FKS1 (second series), hits give low values 1 | locus YLR342W, strain FKS1, hits give low values 1.02 | locus YLR357W, strain rsc2, hits give low values 1.01 | locus YLR370C, strain arc18, hits give low values 1.01 | locus YLR371W, strain rom2, hits give low values 1.05 | locus YLR384C, strain iki3, hits give low values 1 | locus YLR418C, strain cdc73, hits give low values 1 | locus YML016C, strain PPZ1, hits give low values 1.01 | locus YML032C, strain rad52, hits give low values 1.03 | locus YML120C, strain ndi1, hits give low values 1.02 | locus YML124C, strain tub3, hits give low values 1.02 | locus YMR058W, strain fet3, hits give low values 1.03 | locus YMR078C, strain ctf18, hits give low values 1.04 | locus YMR125W, strain sto1, hits give low values 0.985 | locus YMR129W, hits give low values 1.01 | locus YMR205C, strain PFK2, hits give low values 0.988 | locus YMR223W, strain ubp8, hits give low values 1.05 | locus YMR231W, strain pep5, hits give low values 1.01 | locus YMR263W, strain SAP30, hits give low values 1.01 | locus YMR307W, strain GAS1, hits give low values 0.949 | locus YNL067W, strain RPL9B, hits give low values 1 | locus YNL071W, strain lat1, hits give low values 1.01 | locus YNL153C, strain GIM3, hits give low values 1 | locus YNL209W, strain ssb2, hits give low values 0.994 | locus YNL233W, strain BNI4, hits give low values 1.02 | locus YNL248C, strain rpa49, hits give low values 1.06 | locus YNL250W, strain rad50, hits give low values 1.02 | locus YNL271C, strain bni1, hits give low values 1.03 | locus YNL298W, strain CLA4, hits give low values 0.994 | locus YNL307C, strain MCK1, hits give low values 1.03 | locus YNL322C, strain KRE1 (second series), hits give low values 0.994 | locus YNR049C, strain mso1, hits give low values 1.04 | locus YNR052C, strain pop2, hits give low values 1.01 | locus YOL006C, strain TOP1, hits give low values 0.964 | locus YOL012C, strain htz1 1.11 | locus YOL147C, strain pex11, hits give low values 1.04 | locus YOR001W, strain rrp6, hits give low values 1.02 | locus YOR061W, strain CKA2, hits give low values 1.02 | locus YOR069W, strain VPS5, hits give low values 1.01 | locus YOR070C, strain gyp1, hits give low values 1.04 | locus YOR080W, strain dia2, hits give low values 1.02 | locus YOR083W, strain WHI5, hits give low values 1.01 | locus YOR106W, strain vam3, hits give low values 1.01 | locus YOR136W, strain idh2, hits give low values 1.02 | locus YOR144C, strain elg1, hits give low values 1.03 | locus YOR184W, strain ser1, hits give low values 0.994 | locus YOR265W, strain rbl2, hits give low values 1.01 | locus YOR270C, strain vph1, hits give low values 1.05 | locus YOR290C, strain snf2, hits give low values 0.994 | locus YOR316C, strain cot1, hits give low values 1.03 | locus YPL051W, strain arl3, hits give low values 1.02 | locus YPL055C, strain LGE1, hits give low values 1.01 | locus YPL078C, strain atp4, hits give low values 0.99 | locus YPL106C, strain sse1, hits give low values 1.03 | locus YPL240C, strain hsp82, hits give low values 1.01 | locus YPL241C, strain CIN2, hits give low values 1 | locus YPR119W, strain clb2, hits give low values 1.02 | locus YPR141C, strain kar3, hits give low values 1.02 | locus YPR163C, strain tif3, hits give low values 1.04 | locus YPR167C, strain met16, hits give low values 1.02 | strain wtn01, hits give low values 1.01
